Measured values: PubChem BioAssay
Active and inactive are the calls of the source. Unless noted, no rule for the calls is given here.

Experiments:
[1] = resazurin metabolic signal in HepG2 cells – cell-based, resazurin fluorescence, 24 h, PK04 Diversity Set, profiling panel (AID 1172); details: HepG2 viability, higher = more signal
[2] = budding yeast growth changes without added modifier – OD600, strain BY4716, 24 h, basal condition, primary screen (AID 1173); details: S. cerevisiae BY4716 growth, OD600, 24 h; higher = more signal, called active from +8 up or from −8 down
[3] = viability profiling in MM1S myeloma cells – cell-based, resazurin fluorescence, basal, 24 h, PK04 Diversity Set, profiling panel (AID 1174); details: higher = more signal, called active from +8 up or from −8 down;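 also: MM1S multiple myeloma cell line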
[4] = target: Dihydroorotate dehydrogenase (quinone), mitochondrial (Plasmodium falciparum (isolate 3D7)) (UniProt Q08210); experiment: inhibition of P. falciparum DHODH – biochemical, C-terminal His tag, absorbance 600 nm, primary screen (AID 1175); details: PfDHODH enzyme, DCIP absorbance 600 nm; higher = more signal, called active from +8 up or from −8 down;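 also: recombinant parasite enzyme with a five histidine tag at its C terminus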
Dihydroorotate dehydrogenase (quinone), mitochondrial (Plasmodium falciparum (isolate 3D7)), sequence (Q08210 whole entry, looked up): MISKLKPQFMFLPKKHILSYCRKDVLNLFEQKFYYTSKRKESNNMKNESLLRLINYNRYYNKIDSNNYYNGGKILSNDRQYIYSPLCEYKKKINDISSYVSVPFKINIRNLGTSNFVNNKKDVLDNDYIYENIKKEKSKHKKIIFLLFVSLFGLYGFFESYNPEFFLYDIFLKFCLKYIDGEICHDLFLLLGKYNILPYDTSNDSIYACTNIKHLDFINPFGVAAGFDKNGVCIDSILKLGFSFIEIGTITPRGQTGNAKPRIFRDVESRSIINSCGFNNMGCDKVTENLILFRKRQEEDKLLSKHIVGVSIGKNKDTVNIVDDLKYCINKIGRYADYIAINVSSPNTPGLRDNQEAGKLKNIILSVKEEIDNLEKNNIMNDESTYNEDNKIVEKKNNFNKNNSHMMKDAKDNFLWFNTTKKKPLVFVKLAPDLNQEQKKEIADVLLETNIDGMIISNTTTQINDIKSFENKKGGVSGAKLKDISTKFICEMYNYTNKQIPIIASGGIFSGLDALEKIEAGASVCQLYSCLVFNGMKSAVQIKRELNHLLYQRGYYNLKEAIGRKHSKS

[5] = inhibition of PAO1 biofilm formation – strain PAO1, LB-PBS medium, absorbance 600 nm, primary screen (AID 1176); details: P. aeruginosa PAO1 growth/biofilm, A600, 12 h; higher = more signal
[6] = growth modulation of vineyard yeast isolate – strain RM11-1a, OD600, basal, 24 h, primary screen (AID 1177);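 also: cultures grown under basal conditions with no added stressor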; details: S. cerevisiae RM11-1a growth, OD600, 24 h; higher = more signal, called active from +8 up or from −8 down
[7] = growth of efflux-deficient E. coli DRC39 – strain DRC39, OD650, 24 h, E. coli filamentation inducers, primary screen (AID 1178);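 also: growth measured as culture turbidity by optical density at 650 nm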; details: E. coli DRC39 acrAB, higher = more signal, called active from +8 up or from −8 down
[8] = growth of efflux-deficient E. coli DRC39 – strain DRC39, OD650, 48 h, E. coli filamentation inducers, primary screen (AID 1179);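 also: screen aims at cell division blockers that make cells filament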; details: E. coli DRC39 delta-acrAB growth, higher = more signal, called active from +8 up or from −8 down
[9] = viability profiling in RPMI8226 myeloma cells – cell-based, resazurin fluorescence, basal, 24 h, PK04 Diversity Set, profiling panel (AID 1180); details: higher = more signal;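 also: RPMI8826 multiple myeloma cell line at 5000 cells per well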
[10] = target: E3 ubiquitin-protein ligase XIAP (Homo sapiens) (UniProt P98170); experiment: small molecules binding XIAP protein – biophysical, small-molecule microarray, fluorescence 635 nm, primary screen (AID 1181); details: higher = more signal;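 also: score merges 667 nm emission and signal to noise over triplicate slides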
E3 ubiquitin-protein ligase XIAP (Homo sapiens), sequence (P98170 whole entry, looked up, the tested form may be a part): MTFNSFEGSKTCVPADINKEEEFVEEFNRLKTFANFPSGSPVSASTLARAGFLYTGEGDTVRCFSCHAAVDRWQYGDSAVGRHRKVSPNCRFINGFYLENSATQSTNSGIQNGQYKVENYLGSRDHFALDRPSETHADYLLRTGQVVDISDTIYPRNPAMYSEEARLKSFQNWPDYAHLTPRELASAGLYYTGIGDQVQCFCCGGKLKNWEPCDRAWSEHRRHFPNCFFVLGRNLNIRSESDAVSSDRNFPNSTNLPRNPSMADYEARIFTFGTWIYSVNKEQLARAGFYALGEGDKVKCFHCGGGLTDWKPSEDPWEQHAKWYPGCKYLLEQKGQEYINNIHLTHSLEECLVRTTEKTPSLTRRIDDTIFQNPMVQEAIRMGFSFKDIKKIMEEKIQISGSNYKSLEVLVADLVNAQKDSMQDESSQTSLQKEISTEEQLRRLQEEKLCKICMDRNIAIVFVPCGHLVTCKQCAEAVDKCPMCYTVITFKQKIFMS

[11] = tested on: XIP peptide (Xip251-270) binding; experiment: XIP fragment 251-270 binding compounds – biochemical, small-molecule microarray, fluorescence 635/667 nm, 0.1 µg/mL protein, primary screen (AID 1182); details: fluorescent protein binding, 635 nm, higher = more signal, called active from +8 up or from −8 down
XIP peptide (Xip251-270) = experiment: compounds binding XIP fragment 251-270 – biochemical, small-molecule microarray, fluorescence 635/667 nm, 0.5 µg/mL protein, primary screen (AID 1183); details: fluorescence 635 nm, higher = more signal
[12] = blood-stage malaria parasite viability loss – strain 3D7, DAPI fluorescence, 100 nL, primary screen (AID 1184);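 also: parasites grown inside human red blood cells in medium with human serum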; details: P. falciparum 3D7 growth, 3 d, higher = more signal
[13] = target: Homeobox protein Hox-A13 (Mus musculus) (UniProt Q62424); experiment: disruptors of Hoxa13 oligonucleotide interaction – biochemical, fluorescence polarization, labeled oligonucleotide, primary screen (AID 1185); details: Hoxa13:DNA binding, 15 min, higher = more signal, called active from +8 up or from −8 down
Homeobox protein Hox-A13 (Mus musculus), sequence (Q62424 whole entry, looked up): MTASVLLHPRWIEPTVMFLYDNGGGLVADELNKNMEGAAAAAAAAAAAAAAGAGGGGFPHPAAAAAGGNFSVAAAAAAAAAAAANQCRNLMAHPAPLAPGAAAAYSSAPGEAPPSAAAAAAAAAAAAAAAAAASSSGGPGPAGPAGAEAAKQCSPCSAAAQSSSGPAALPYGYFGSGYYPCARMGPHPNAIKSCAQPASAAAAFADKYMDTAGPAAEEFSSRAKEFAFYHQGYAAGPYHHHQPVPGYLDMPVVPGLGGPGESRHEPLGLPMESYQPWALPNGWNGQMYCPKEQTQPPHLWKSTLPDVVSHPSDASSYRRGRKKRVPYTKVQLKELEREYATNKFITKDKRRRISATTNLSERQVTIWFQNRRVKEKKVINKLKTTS

[14] = blockers of DNA damage checkpoint Chk1 activation – imaging, HeLa, hydroxyurea, phospho-Chk1 antibody, percent positive cells, primary screen (AID 1186); details: hydroxyurea-induced phospho-Chk1 immunofluorescence imaging, higher = more signal
[15] = blockers of DNA damage checkpoint Chk1 activation – imaging, HeLa, hydroxyurea, phospho-Chk1 nuclear intensity, primary screen (AID 1187); details: hydroxyurea-induced phospho-Chk1 immunofluorescence imaging, higher = more signal

## COC(=O)[C@@]1(Cc2ccc(OC)cc2)[C@H]2c3cc(C(=O)N4CCCC4)n(CCc4ccc(O)c(OC)c4)c3C[C@H]2CN1C(=O)c1ccccc1
[1]
  z-score: -0.21
[2]
  z-score: 0.768 (inactive)
[3]
  z-score: -0.427 (inactive)
[4]
  composite z-score: -0.474 (inactive)
[5]
  z-score: 0.467 (inactive)
[6]
  z-score: 0.279 (inactive)
[7]
  z-score: -0.744 (inactive)
[8]
  z-score: -0.939 (inactive)
[9]
  z-score: -0.125
[10]
  composite z-score: 0.659
[11]
  composite z-score: 0.739 (inactive)
XIP peptide (Xip251-270)
  composite z-score: -0.506
[12]
  z-score: -0.37
[13]
  z-score: -4.35 (inactive)
[14]
  z-score: 0.219 (inactive)
[15]
  z-score: 0.0055 (inactive)

## CCCC=C(CCC)[C@@H](NS(=O)(=O)CC)c1ccccc1
[1]
  z-score: 0.281
[2]
  z-score: 1.32 (inactive)
[3]
  z-score: -0.364 (inactive)
[4]
  composite z-score: -0.317 (inactive)
[5]
  z-score: 0.302 (inactive)
[6]
  z-score: 0.462 (inactive)
[7]
  z-score: -1.1 (inactive)
[8]
  z-score: -0.0887 (inactive)
[9]
  z-score: -0.745
[10]
  composite z-score: 0.23
[11]
  composite z-score: -0.255 (inactive)
XIP peptide (Xip251-270)
  composite z-score: 0.52
[12]
  z-score: -0.977
[13]
  z-score: -0.298 (inactive)
[14]
  z-score: 0.304 (inactive)
[15]
  z-score: 0.408 (inactive)

## CC(=O)NCCCC[C@@H]1NC(=O)[C@@H]2C[C@H](C(=O)NCCCC[N+](C)(C)C)[C@H](c3cccc(OCCO)c3)N2C1=O
[1]
  z-score: -0.44
[2]
  z-score: 1.41 (inactive)
[3]
  z-score: -1.56 (inactive)
[4]
  composite z-score: -22.3 (active)
[5]
  z-score: 0.876 (inactive)
[6]
  z-score: 0.954 (inactive)
[7]
  z-score: -0.0845 (inactive)
[8]
  z-score: -0.629 (inactive)
[9]
  z-score: -0.803
[10]
  composite z-score: 0.142
[11]
  composite z-score: 0.383 (inactive)
XIP peptide (Xip251-270)
  composite z-score: 0.446
[12]
  z-score: -0.102
[13]
  z-score: -2.25 (inactive)
[14]
  z-score: -0.349 (inactive)
[15]
  z-score: -0.317 (inactive)

## C=CCOC(=O)[C@H]1[C@@H]2C(=O)O[C@@H](c3ccccc3)[C@@H](c3ccccc3)N2[C@@H](c2ccc(OCCOC(=O)[C@H]3C[C@H]4C(=O)N[C@@H](CCCCN(C)C)C(=O)N4[C@H]3c3ccc(O)cc3)cc2)[C@]12C(=O)Nc1ccccc12
[1]
  z-score: 0.569
[2]
  z-score: -2.35 (inactive)
[3]
  z-score: 0.95 (inactive)
[4]
  composite z-score: 0.279 (inactive)
[5]
  z-score: -0.723 (inactive)
[6]
  z-score: 0.719 (inactive)
[7]
  z-score: 0.172 (inactive)
[8]
  z-score: -0.739 (inactive)
[9]
  z-score: 0.828
[10]
  composite z-score: 0.0425
[11]
  composite z-score: 0.275 (inactive)
XIP peptide (Xip251-270)
  composite z-score: 0.582
[12]
  z-score: -0.216
[13]
  z-score: 4.13 (inactive)
[14]
  z-score: -0.685 (inactive)
[15]
  z-score: -0.308 (inactive)

## COc1cc2c(cc1OC)CN(C(=O)[C@@H]1[C@H]3C(=O)O[C@H](c4ccccc4)[C@H](c4ccccc4)N3[C@H](c3ccc(O)cc3)[C@@]13C(=O)Nc1ccc(C#CCNC(N)=O)cc13)CC2
[1]
  z-score: 1.1
[2]
  z-score: 0.526 (inactive)
[3]
  z-score: 0.602 (inactive)
[4]
  composite z-score: -0.0904 (inactive)
[5]
  z-score: 0.723 (inactive)
[6]
  z-score: 2.03 (inactive)
[7]
  z-score: 0.595 (inactive)
[8]
  z-score: 0.322 (inactive)
[9]
  z-score: 0.431
[10]
  composite z-score: -0.0663
[11]
  composite z-score: 0.503 (inactive)
XIP peptide (Xip251-270)
  composite z-score: -0.0161
[12]
  z-score: -0.656
[13]
  z-score: -1.67 (inactive)
[14]
  z-score: 0.259 (inactive)
[15]
  z-score: 0.278 (inactive)

## CCN(CC)c1ccc(N2CC=CC34O[C@@H]5/C=C\CCCOC(=O)C5[C@H]3C(=O)N(CCCCCCO)[C@@H]4C2=O)cc1 (some centres undefined)
[1]
  z-score: -0.574
[2]
  z-score: -1.14 (inactive)
[3]
  z-score: 0.93 (inactive)
[4]
  composite z-score: -2.09 (inactive)
[5]
  z-score: -0.869 (inactive)
[6]
  z-score: -1.78 (inactive)
[7]
  z-score: 0.318 (inactive)
[8]
  z-score: 0.901 (inactive)
[9]
  z-score: 0.79
[10]
  composite z-score: -0.083
[11]
  composite z-score: 1.51 (inactive)
XIP peptide (Xip251-270)
  composite z-score: 0.897
[12]
  z-score: -0.789
[13]
  z-score: -5.09 (inactive)
[14]
  z-score: -0.0771 (inactive)
[15]
  z-score: 1.02 (inactive)

## CCOC(=O)C[C@H]1[C@H](OC(=O)c2ccccc2-c2ccccc2)[C@@H](NC(=O)c2ccccc2)c2cc(OCCCO)ccc2N1C(=O)Cc1ccc(OC)cc1
[1]
  z-score: 0.834
[2]
  z-score: 0.606 (inactive)
[3]
  z-score: -0.397 (inactive)
[4]
  composite z-score: -0.369 (inactive)
[5]
  z-score: 0.142 (inactive)
[6]
  z-score: 0.143 (inactive)
[7]
  z-score: 0.228 (inactive)
[8]
  z-score: 0.15 (inactive)
[9]
  z-score: -0.37
[10]
  composite z-score: 0.0871
[11]
  composite z-score: -0.231 (inactive)
XIP peptide (Xip251-270)
  composite z-score: -0.73
[12]
  z-score: -0.375
[13]
  z-score: -2.77 (inactive)
[14]
  z-score: 0.237 (inactive)
[15]
  z-score: 0.356 (inactive)

## C=CCOC(=O)[C@@H]1[C@H]2C(=O)O[C@H](c3ccccc3)[C@H](c3ccccc3)N2[C@H](c2ccc(OCCOC(=O)[C@@H]3C[C@@H]4C(=O)N5CCC[C@H]5C(=O)N4[C@@H]3c3cccc(OCCO)c3)cc2)[C@@]12C(=O)Nc1ccc(I)cc12
[1]
  z-score: 0.586
[2]
  z-score: 1.53 (inactive)
[3]
  z-score: 0.356 (inactive)
[4]
  composite z-score: -0.652 (inactive)
[5]
  z-score: 1.69 (inactive)
[6]
  z-score: 2.07 (inactive)
[7]
  z-score: 0.132 (inactive)
[8]
  z-score: -0.63 (inactive)
[9]
  z-score: 0.281
[10]
  composite z-score: -0.224
[11]
  composite z-score: 0.284 (inactive)
XIP peptide (Xip251-270)
  composite z-score: 0.632
[12]
  z-score: -1.72
[13]
  z-score: 1.17 (inactive)
[14]
  z-score: 0.021 (inactive)
[15]
  z-score: 0.318 (inactive)

## O=C1OCC=C[C@H]2OC34C=CCN(CCN5CCOCC5)C(=O)[C@H]3N(CCCCCO)C(=O)[C@@H]4[C@@H]12 (some centres undefined)
[1]
  z-score: -0.267
[2]
  z-score: -0.654 (inactive)
[3]
  z-score: -1.12 (inactive)
[4]
  composite z-score: 0.31 (inactive)
[5]
  z-score: -0.525 (inactive)
[6]
  z-score: 0.105 (inactive)
[7]
  z-score: -1.18 (inactive)
[8]
  z-score: -1.37 (inactive)
[9]
  z-score: -0.82
[10]
  composite z-score: 0.11
[11]
  composite z-score: 0.102 (inactive)
XIP peptide (Xip251-270)
  composite z-score: 0.609
[12]
  z-score: -0.285
[13]
  z-score: -6.05 (inactive)
[14]
  z-score: 0.513 (inactive)
[15]
  z-score: -0.209 (inactive)
